Bioassay records as filed in PubChem BioAssay.
AMA1 RON2 block = qHTS for Inhibitors of AMA1-RON; Towards Development of Antimalarial Drug Lead: Primary Screen; Plasmodium falciparum AMA1 (3D7) - RON2 peptide interaction; Potency, µM (series often up to 58.2 µM), actives largely listed as inhibitors; actives 0.2% (n = 360,000); AlphaScreen AMA1-biotinylated RON2 peptide binding; AID 720542, 2013; also: nearly all actives have a fitted effect of over 45% in size
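AMA1 (3D7) with his tag at 25 nM final met compounds first, then biotinylated RON2 peptide at 25 nM; detection used donor plus acceptor beads, 10 µg/mL apiece, read by AlphaScreen after 30 min at room temperature.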
AmpC inh no detg = qHTS Inhibitors of AmpC Beta-Lactamase (assay without detergent). AID 485341, 2010. AmpC nitrocefin hydrolysis, absorbance 480 nm, 0.0001% Triton. actives 0.52% (n = 330,000). Potency, µM (top dose mostly 57.1 µM), actives largely listed as inhibitors. P00811; also: nearly all actives have a fitted effect of over 20% in size
Target sequence (P00811 whole entry, looked up): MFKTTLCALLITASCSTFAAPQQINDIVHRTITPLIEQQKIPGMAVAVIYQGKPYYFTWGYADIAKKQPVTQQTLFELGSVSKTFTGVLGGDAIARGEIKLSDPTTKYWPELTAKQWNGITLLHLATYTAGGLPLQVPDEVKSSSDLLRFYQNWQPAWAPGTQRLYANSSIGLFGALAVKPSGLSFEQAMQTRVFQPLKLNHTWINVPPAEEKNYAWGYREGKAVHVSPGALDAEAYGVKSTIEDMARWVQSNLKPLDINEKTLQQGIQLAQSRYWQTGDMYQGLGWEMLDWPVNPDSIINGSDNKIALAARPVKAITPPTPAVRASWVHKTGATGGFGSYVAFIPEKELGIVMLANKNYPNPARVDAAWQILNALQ
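20 mM phosphate pH 7.0 + 0.01% (detergent screen) or 0.0001% Triton X-100; 5.3 nM AmpC reagent; cpd preinc 15 min RT; nitrocefin (800 uM stock) to start; A480 q20 s × 4 min; Activity was normalised to no-enzyme and no-compound control wells.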
AmpC inh detg = qHTS Inhibitors of AmpC Beta-Lactamase (assay with detergent). P00811. AmpC hydrolysis of nitrocefin, absorbance 480 nm, 0.01% Triton. Potency, µM (highest dose often 114 µM), actives largely listed as inhibitors. actives 0.041% (n = 370,000); also: nearly all actives have a fitted effect of over 25% in size
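AmpC (5.3 nM in the dispensed reagent) in 20 mM phosphate pH 7.0 with 0.01% (detergent screen) or 0.0001% Triton X-100 was preincubated with compounds for 15 min at room temperature. Nitrocefin was then added from an 800 uM solution, and hydrolysis was followed at 480 nm.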
Sm TGR block = qHTS Assay for the Inhibitors of Schistosoma Mansoni Peroxiredoxins; Schistosoma mansoni thioredoxin glutathione reductase (TGR), Q962Y6; purified TGR, DTNB reduction, TNB absorbance 405 nm; Potency, µM (highest dose often 114 µM), hits mostly inhibitors; actives 3% (n = 360,000); also: nearly all actives have a fitted effect of over 60% in size
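First, TGR (20 nM dispensed) and NADPH were mixed with compound. Second, a 15 min room-temperature incubation followed. Third, further NADPH and then DTNB were added to start the reaction. Finally, TNB absorbance was monitored kinetically.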
RE007 growth inh = qHTS Assay for Inhibitors of the HIV-1 protein Vpr; AID 651644, 2012; S. pombe RE007 Vpr strain, BacTiter-Glo ATP luminescence, 24 h; actives 0.21% (n = 360,000); Potency, µM (titrated, usually from 92.2 µM), hits mostly inhibitors; active = well fitted falling curve with a large enough effect; inconclusive = small, poorly fitted or top-dose-only effect; inactive = no such curve, though single readings can be large or run the other way; also: nearly all actives have a fitted effect of over 50% in size
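Fission yeast RE007 carrying one integrated HIV-1 vpr copy, seeded at OD 0.01 in PMG+AL medium with 23 nL pinned compound. Grown 24 h at 30 degrees; viability read by BacTiter-Glo luminescence after 5 min.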
Hits are given with their value; . = inactive; ? = inconclusive; / = no result given; [ ] = another dose, or the depositor's remark. An excerpt weighted towards active compounds, which were near 3.2% of everything screened. Unless noted, calls follow the shape of the dose curve; as a rule, active = well fitted curve in the direction sought with a large enough effect; inconclusive = small, poorly fitted or top-dose-only effect, or another doubt; inactive = no such curve, though single readings can be large; an effect the other way counts as inactive or inconclusive.

SMILES | AMA1 RON2 block | AmpC inh no detg | AmpC inh detg | Sm TGR block | RE007 growth inh
Cc1cc2c(n1-c1ccc(C(=O)NCc3ccccc3Cl)cc1)CCCC2 | / | / | . | ? | /
Oc1[nH]c2ccccc2c1N=Nc1ccccc1Cl | . | / | / | / | .
COc1ccccc1N1CCN(Cc2ccc(O)c3ncccc23)CC1 | . | . | . | 50µM | ?
CCCCN(C)C(=O)C1CCN(c2ccc(S(=O)(=O)N3CCOCC3)cc2[N+](=O)[O-])CC1 | . | . | . | 44.7µM | .
CN(C)S(=O)(=O)c1ccc(/C(O)=C2/C(=O)C(=O)N(Cc3cccnc3)C2c2cccs2)cc1 (stereo unspecified) | . | . | . | 25µM | .
COc1cc2[nH]c(=O)n(CCCC(=O)NCc3ccccc3Cl)c(=O)c2cc1OC | / | / | . | . | /
C/C=C\C=C/C(=O)Nc1cccc(C2=NOC3(C2)C[C@H](C(N)=O)N(C(=O)c2ccc(OC)cc2)C3)c1 (stereo partly specified) | . | . | . | 1.8µM | .
COc1ccc(NC(=S)N/C(=N/CS(=O)(=O)c2ccccc2)c2ccccc2)cc1 | . | . | . | 40µM | .
CC(C)(C)C#CC(CCc1ccccc1)OS(N)(=O)=O (stereo unspecified) | / | . | . | 28µM | /
COC(=O)c1c(C)oc(C)c1S(=O)(=O)N1CCCCC1 | . | . | . | 40µM | .
COC(=O)C1=C(C)NC(C)=C(C(=O)OCC(C)C)C1c1ccccc1[N+](=O)[O-] (stereo unspecified) | 14µM | / | / | / | .
CCOC(=O)c1cc(S(=O)(=O)N2CCN(c3ccc(C(C)=O)cc3)CC2)[nH]n1 | / | / | . | . | /
COC/C=C/C1=CC2=CC(=O)C(C)(OC(=O)c3cnc4ccccc4n3)C(=O)C2=CN1Cc1ccccc1 (stereo unspecified) | . | . | . | ? | .
Oc1cc(NCc2ccccc2)cc2cccnc12 | / | . | ? | . | /
Cc1ccc(S(=O)(=O)Nc2cc(-c3nn(C)c(=O)c4ccccc34)ccc2N2CCOCC2)cc1 | . | . | . | 56µM | .
O=C(NNC(=S)NC(=O)c1ccc(Br)cc1)c1ccc([N+](=O)[O-])cc1 | . | . | ? | 100µM | .
COc1cccc(-c2nc(SCc3cccc(Br)c3)n3[nH]c(=O)cc3n2)c1 | / | / | . | . | /
Cc1ccc(CN(Cc2cccnc2)C(=O)CN2C(=O)COc3ccccc32)o1 | . | . | . | 10µM | .
Cc1ccn2cc(-c3ccc(O)c(O)c3)nc2c1 | 2.5µM | . | . | ? | /
N#CC1(C#N)C(c2ccccc2)OC23CCCCC2C1(C#N)C(=N)O3 (stereo unspecified) | . | . | . | ? | .
O=C(NCCc1csc(-c2cccnc2)n1)c1ccccc1 | . | 1.4µM | ? | . | .
CCOC(=O)C1=C(O)c2ccccc2C(=O)/C1=C\c1ccc(C)cc1 | ? | . | . | 3.55µM | ?
COc1cc(/C=C/c2nc(C#N)c(N3CCCCC3)o2)cc(OC)c1OC | / | / | . | . | /
Cc1cc(NC(=O)c2ccc(-c3ccc(Br)cc3)o2)cc(-c2nc3ncccc3o2)c1O | / | / | . | . | /
Cc1ccc(C(=O)NC(=S)NNS(=O)(=O)c2ccc(C)cc2)cc1 | . | . | ? | 22µM | .
SMILES | AMA1 RON2 block | AmpC inh no detg | AmpC inh detg | Sm TGR block | RE007 growth inh
Oc1c(CNc2ccccc2)cc(COCc2ccccc2)c2cccnc12 | / | . | ? | 2.8µM | /
Cc1cc(C(=O)CSc2nn(-c3ccccc3)c(=S)s2)c(C)n1Cc1ccco1 | . | 28µM | . | . | .
CCCOc1ccc(CNC(=O)c2cc3oc4ccccc4c3n2C)cc1 | / | / | . | . | /
CCOc1ccccc1N1Cc2cc(C)c(C)cc2C1 | . | . | ? | ? | .
CCOc1ccc(NC(=O)CSC2=Nc3ccccc3C3=NC(CCC(=O)NCc4cccs4)C(=O)N23)cc1 (stereo unspecified) | / | / | . | . | /
Cc1cc(C(=O)CSc2nc3ccccc3[nH]2)c(C)n1Cc1ccco1 | . | . | . | . | .
O=C(Nc1ccc2oc(-c3cccnc3)nc2c1)c1ccc([N+](=O)[O-])o1 | . | . | . | / | .
C#CCOCCOCCOCCNc1nc(N2CCN(C(=O)[C@H](CCCCN)n3cc([C@@H](N)[C@H](C)CC)nn3)CC2)nc(N2CCN(C(=O)[C@H](CCC(=O)O)n3cc([C@@H](N)CCCCN)nn3)CC2)n1 | . | . | / | / | .
Cc1ccc(C2CCN(C(=O)Nc3ccc(C)c(C)c3)C2)cc1 (stereo unspecified) | / | / | . | . | /
Cc1cc(O)c(C(c2ccc(Cl)cc2)N2CCN(c3ccccc3)CC2)c(=O)n1Cc1ccco1 (stereo unspecified) | / | / | . | 5.01µM | /
Cc1ccc(NC(=O)CSc2nnc(-c3cnccn3)n2Cc2ccco2)cc1 | . | . | . | 44.7µM | .
O=C(Nc1ccc(F)cc1)c1ccc(-n2cncn2)c([N+](=O)[O-])c1 | . | . | . | . | .
CC(=O)C1=C(c2ccccc2)OC(N)=C(C#N)C1c1ccccc1C (stereo unspecified) | . | . | . | . | .
Cc1c(NS(=O)(=O)c2ccccc2)cc(C(C)C)c(O)c1S(=O)(=O)c1ccc(Cl)cc1 | / | / | . | . | /
CCOC(=O)c1sc2nc(CC(=O)OC)nc(NCc3ccco3)c2c1C | . | . | ? | 45µM | .
Cc1ccc(-c2onc(C)c2C)cc1S(=O)(=O)N1CCC(C)CC1 | / | / | . | . | /
COC(=O)c1nc2n(n1)C(c1cc(OC)ccc1OC)C(C(=O)Nc1ccc(C)cc1C)=C(C)N2 (stereo unspecified) | / | / | . | ? | /
O=C(CN1C(=O)COc2ccccc21)N(Cc1ccccc1)Cc1ccccn1 | . | . | ? | . | .
Cc1ccc(C(=O)NC(=S)NCC2CCCO2)cc1Br (stereo unspecified) | . | . | . | 56µM | ?
O=C(NC1CCCC1)C(c1ccc(F)cc1)N(Cc1ccc(Cl)cc1)C(=O)CCl (stereo unspecified) | . | . | ? | 2.8µM | .
O=C(Nc1ccc2oc(-c3cccnc3)nc2c1)c1cccc(Br)c1 | / | / | . | . | /
COc1cc2c(CCNC(C)=O)c[nH]c2cc1O | 4.5µM | / | / | / | .[18.4 µM]
Cc1ccccc1C(=O)Nc1cccc(NC(=O)c2ccc(C(C)(C)C)cc2)c1 | / | / | . | . | /
COc1cc(OC)cc(C(=O)Nc2ccc(-c3nc4ccccc4o3)cc2)c1 | . | . | . | . | .
Oc1ccc(CN2CCCc3ccccc32)c2cccnc12 | . | . | ? | 0.1µM | .
CCCCC1=CC2=CC(=O)C(C)(OC(=O)c3cccs3)C(=O)C2=CO1 (stereo unspecified) | . | / | / | / | .
COC(=O)c1c(C)oc(C)c1S(=O)(=O)Nc1ccccc1 | . | . | . | . | .
N#C/C(=C\c1ccc(O)c(O)c1)S(=O)(=O)c1ccccc1 | . | . | . | 44.7µM | .
COC(=O)c1c(C)cc(O)c(C=O)c1O | . | / | / | / | ?
CN(C)c1cccc(C(=O)Nc2nc3ccc(S(=O)(=O)N4CCCC4)cc3s2)c1 | / | / | . | . | /
